From the supplement of paper PMC3334620
In all, about 33,000 sequences were measured (“E-score (-0.5 to 0.5)”: median about -0.016, highest 2% from about 0.31 on). Shown is part of a subset that was picked to be rich in the highest values.

What follows are sequences tested against Cst6 (UniProt P40535) (assay: PBM E-score (8-mer binding enrichment) (E-score (-0.5 to 0.5)); higher = stronger / more preferred TF binding). Conditions: protein concentration: 200 nM; construct: GST-DNA-binding domain.
UniProt P40535, sequence (P40535 whole entry, the tested form may be a part): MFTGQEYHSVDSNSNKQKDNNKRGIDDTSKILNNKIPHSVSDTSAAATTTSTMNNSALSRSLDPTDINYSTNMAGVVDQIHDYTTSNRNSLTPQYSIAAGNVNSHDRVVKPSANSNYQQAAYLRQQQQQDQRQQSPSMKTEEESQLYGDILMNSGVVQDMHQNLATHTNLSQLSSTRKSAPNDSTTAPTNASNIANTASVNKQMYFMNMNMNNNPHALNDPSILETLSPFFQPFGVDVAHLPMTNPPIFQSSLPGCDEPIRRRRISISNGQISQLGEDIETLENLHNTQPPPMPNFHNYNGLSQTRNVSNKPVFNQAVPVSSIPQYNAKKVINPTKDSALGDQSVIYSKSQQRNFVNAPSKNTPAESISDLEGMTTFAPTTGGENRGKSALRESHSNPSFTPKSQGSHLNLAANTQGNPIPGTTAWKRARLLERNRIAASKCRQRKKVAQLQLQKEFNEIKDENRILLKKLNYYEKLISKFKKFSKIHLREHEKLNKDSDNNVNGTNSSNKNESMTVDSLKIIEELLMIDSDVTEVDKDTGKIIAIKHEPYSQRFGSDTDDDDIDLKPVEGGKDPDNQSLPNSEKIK
Method: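 Universal 'all 10-mer' protein binding microarrays (Agilent AMADID 015681) probed with GST-tagged S. cerevisiae TFs (full-length or DBD) made by in vitro transcription/translation (PURExpress), about 100-200 nM. Bound TF was detected with fluorescent anti-GST. Each ungapped 8-mer (which stands for itself and its reverse complement) is scored by the PBM enrichment score (E-score), a modified Wilcoxon-Mann-Whitney statistic from -0.5 to +0.5, computed with the Universal PBM Analysis Suite. Scale: above 0.35 generally sequence-specific binding.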

Sequence	PBM E-score
CAAACCTG	0.0584
GGCCCTCA	-0.266
ACCAAACA	0.277
CAGTGACG	0.435
GTATGTTA	0.182
ACGGCGAC	0.217
CGATGAAG	0.0389
AGAACAAT	0.25
ATGGAAAT	0.122
GACTGCTC	-0.26
ATATTACC	0.248
GTTGGCTA	-0.0861
GCAGCCCC	-0.349
AGGCTAAC	-0.114
ATAAGGGC	0.0296
ATGACGGG	0.258
CGCCGCGC	0.357
GACACTAC	0.0584
ATTTTTAC	0.201
ATTTAATA	0.338
CGGAGAGC	-0.0924
AAACGTAG	-0.0946
AGCTAAAG	-0.0194
CCACGGCA	0.235
ATCATTAG	0.19

Sequence	PBM E-score
ATTTTTTA	0.325
AAAACATG	0.114
ATATGATA	0.296
AGTATGTC	0.155
AAAAATTC	0.186
AAAAGTGT	0.0733
CGGCGCCG	0.384
AACAAATA	0.242
ATACATAT	0.337
CGCCAGTA	-0.0657
CCTATGAC	0.221
TCGAACCA	-0.0349
GCGTAAAC	0.168
AATTTCGG	0.127
AAGTCACG	0.0378
AGAATGAG	-0.0205
ATATCAGC	-0.0588
ATTACACG	0.205
CCGTAATA	0.176
TAGCCCGA	-0.177
CAATAAAA	0.165
AATACGCA	0.124
ACGGCGCT	0.251
AAGTGACC	-0.131
CAGATGAG	0.0374

Sequence	PBM E-score
GTCATATA	0.377
ACAGGCCA	-0.202
GGTCATCA	0.247
GACATTGA	0.096
AGTTTGAC	0.0432
CGTCATAA	0.476
GGATGACA	0.287
TCAGCTGA	0.152
CGCTGACC	-0.0695
CATGATGA	0.342
AGACGTCA	0.484
GTCAGTGA	0.308
AGGGCAAT	-0.0329
CGGTATGC	-0.111
AGCTCATA	0.124
GGGACGTA	0.0851
ATAAGAAC	0.248
CGTCACGA	0.449
AAGCTCAC	-0.167
CTTACGAA	0.119
AAATTCGT	0.306
AGTGCGGC	0.173
GCGCCGTA	0.384
AATCGTCT	0.11
TCGTCACA	0.368

Sequence	PBM E-score
CAATTACA	0.223
CAGGACAA	0.0953
CTCATTGC	0.105
AATATTAC	0.241
CTTCGTAC	-0.193
AGGTGCGA	-0.148
ATCATCAA	0.326
CAATGACG	0.469
ATTGATTG	0.237
CGACGTCC	-0.0701
GTGTATGA	0.186
ATACCCTG	-0.0744
TAGCGAGA	-0.0782
GAATTCAC	0.0689
CGACCGGA	-0.305
GACGTCAA	0.479
GCAGGAGA	-0.202
AGAGTCAT	-0.0245
ATGATAAC	0.263
AATTATCC	0.188
CGTCACGC	0.441
GGATTGCA	0.0154
ATAATGAC	0.295
CTCACCTC	0.0122
CTGACGGC	0.111

Sequence	PBM E-score
GACGTCCA	0.276
CATGATAA	0.155
CTACGTCC	-0.0878
ACTCTGGA	0.109
AAATGTCA	0.216
AAGACGCG	-0.111
CGAACCCG	-0.251
CGACGTAA	0.451
CTTATTAA	0.141
GGCGTCAC	0.431
ATTGACAG	0.0614
CGCTTCGC	-0.0922
CAACGTTC	-0.13
AATAATAG	0.209
CAATGACA	0.341
AACGCGGC	0.261
ATCTCGTG	-0.0972
GAACGGCA	0.352
ATTTGTGG	0.0944
CGTCACAG	0.424
AAGTAATG	0.116
AGTGGAGC	-0.165
CCGTATAC	-0.015
AACGTACT	0.0968
CTTACGCC	0.193

Sequence	PBM E-score
GATCGTCA	0.294
CATTATCG	0.0831
GCACCAGC	-0.176
CCGGCGTA	-0.134
ATTTATTA	0.357
CTTATATC	0.291
CGATATCA	0.145
ATTGGTCG	0.069
AGTTGACC	-0.114
AACGTACA	0.0856
ACGGCACC	0.391
AATGTAAG	0.192
AGTCACGA	0.0257
GATGATGA	0.319
AGACGAAA	0.134
CGAGCCTA	0.011
TGACGTCA	0.5
AAGGGGCA	-0.178
AGTCAACC	-0.219
GGTGGCGA	-0.11
ATTCGTCA	0.423
ATTATGTG	0.228
ACCCATGG	-0.144
CAAGTCTC	-0.247
CGGACATA	0.0467

Sequence	PBM E-score
AGAAGTCT	-0.118
CTACCCCA	-0.16
ACTCGTGC	-0.103
ACATGGGT	0.00268
TATCGTCA	0.397
AAACAGGT	0.0221
AGTCATGA	0.124
CACGGCAC	0.356
ATCAAATA	0.0992
GGCGTCAA	0.263
ATAGTGAA	-0.00864
CAGTCACC	-0.113
GCGCGTTA	0.0245
GGATATAA	0.236
GTACATCA	0.275
CTGACATA	0.324
CATGATGG	-0.0379
AGACATCC	-0.211
AGCTAAGC	-0.156
GTACGTAA	0.449
ATATGTCG	0.185
AATACGGC	0.324
